Shown are actives, neighbours in structure and some others; about 3.4% of the full set was active somewhere.
Vif inh = HIV Vif self-association inhibitors, primary screen, imaging, HEK293T, single point; inhibition, % at 7.49 µM; HEK293T cells, Vif self-association by quenched fluorescence, 24 h; actives 0.35% (n = 340,000); in the data active = inhibition above about 50%, passing the limit was not always enough; inconclusive = no clear call, values can overlap the other calls; inactive = below about 31%
HSF1 inhib = HSF1 inhibitors in luciferase reporter cells, primary screen, cell-based, NIH3T3, luminescence. NIH3T3-HGL HSE-luciferase, MG132-induced, luminescence 8 h; hits give low values. activity change, negative = inhibition, % at 7.5 µM (by protocol). actives 0.77% (n = 300,000);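 active = more than half of replicate wells show activity change below -50%, luminescence cut by over half; inconclusive = some wells, but at most half, below -50%; inactive = no replicate well below -50%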;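 also: luciferase reports HSF-1 transcriptional activity via heat shock element; 0% = median of DMSO wells and -100% = zero luminescence signal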
esBAF inh = Bmi1 luciferase reporter increase in mESCs, primary screen, esBAF inhibitor project, mouse ES cells, Bmi1 luciferase knock-in, single point. 24 h; 100% = twice the neutral-well signal. AID 602393, 2012. actives 2% (n = 350,000). reporter increase, % at 12.5 µM; in the data active = activation above about 40%; inconclusive = no clear call, values can overlap the other calls;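 also: 0% = median of the plate's neutral control wells and 100% = double that signal; a rise in the Bmi1 reporter signal indicates esBAF inhibition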
HSF1 activator = HSF-1 activators, primary screen, NIH3T3-HGL cells, MG132 stress, luminescence, single point | NIH3T3-HGL HSF-1 luciferase reporter, 8 h; 100% = twice DMSO control signal | activation, % at 9 µM | actives 1.7% (n = 300,000) | AID 504408, 2011;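 active = mean replicate activation of at least 50% with a set share of replicates each reaching 50%; inconclusive = only one of those two conditions met; inactive = mean below 50% and too few replicates reaching it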;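 also: 0% = median of the neutral control wells and 100% = twice that signal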
The depositor's hits bear a star; u = inconclusive; x = no result given.

SMILES | Vif inh | HSF1 inhib | esBAF inh | HSF1 activator
CCC(=O)N1[C@@H]2c3ccc(-c4ccc(F)cc4)c(=O)n3C[C@H]1[C@H](CO)[C@H]2C(=O)OC | x | x | 1.9 | x
CCOc1cccc(C2NCc3ccccc3-n3cccc32)c1O (configuration not stated) | -4.5 | 79.8 | 13.3 | 92.6*
OC1/C(=C/c2ccccc2C(F)(F)F)N2CCC1CC2 (configuration not stated) | -2.1 | -77.9* | x | -81.8
O=C(Cc1ccncc1)N1CCCCN2[C@H](CO)[C@H](c3ccc(C#Cc4ccccc4F)cc3)[C@@H]2C1 | x | x | 2.7 | x
COc1ccc(O)c(CN2CCCC(C(=O)c3sccc3C)C2)c1 (configuration not stated) | -11.2 | 7.4 | x | 16.1
CCCNC(=O)[C@@H]1[C@@H](CO)[C@@H]2Cn3c(cccc3=O)[C@H]1N2CCC | x | x | 4.7 | x
COc1ccc(N=Cc2c(O)n(Cc3ccccc3)c(=S)[nH]c2=O)c(OC)c1 | 0.2 | 62.8 | x | 117.3*
COC(=O)c1c(C)n(Cc2ccc3c(c2)OCO3)c2ccc(O)cc12 | -11.7 | 9.8 | -5.8 | 21.5
O=C(c1ccc(Cl)cc1)C1CCCN(Cc2ccc3c(c2)OCCO3)C1 (configuration not stated) | x | -59.8* | 5.7 | -69.4
COc1cc(CC2C(=O)N(C)C(=O)N(C)C2=O)ccc1OCc1ccccc1 | 1.0 | 4.1 | 45.9* | 10.5
O=[N+]([O-])c1ccccc1CNCCc1ccc(F)cc1 | -0.1 | 17.4 | 40.9* | 25.2
O=[N+]([O-])c1ccc(N2CCOCC2)c2c1no[n+]2[O-] | 106.1* | x | -83.0 | x
CC=Cc1ccc2n(c1=O)C[C@H]1[C@H](CO)[C@@H](C(=O)OC)[C@@H]2N1CC1CCCCC1 (mixture of isomers) | x | x | -2.2 | x
CN(C)C(=O)Oc1ccc2c(c1)O/C(=C\c1ccc(Cl)cc1)C2=O | 3.2 | 44.3 | u | 56.5*
CN1C(=O)C(Cc2ccc(OCc3ccccc3)cc2)C(=O)N(C)C1=O | -4.1 | -1.1 | 27.3 | 0.0
COc1ccc(CCNCc2ccc(Br)cc2)cc1OC | -7.8 | 22.4 | -6.9 | 51.2*
O=C(Cc1ccccn1)N1CCCCN2[C@H](CO)[C@H](c3ccc(Br)cc3)[C@@H]2C1 | x | x | -6.8 | x
COc1ccc(OC)c(N2C(=O)NC(=O)/C(=C\c3ccc([N+](=O)[O-])s3)C2=O)c1 | -5.6 | -62.8* | -1.6 | -70.0
O=C1NC(=S)NC(=O)C1=Cc1ccc(OCc2ccccc2)cc1 | 10.0 | x | 44.4* | x
CC(=O)c1ccccc1NC(=O)C1C2CCC(O2)C1C(=O)O (configuration not stated) | x | 38.1 | x | 67.9*
COC(=O)[C@@H]1[C@@H](CO)[C@@H]2Cn3c(ccc(-c4ccccc4)c3=O)[C@H]1N2C(=O)c1ccccc1F | x | x | -4.5 | x
C=C1C(=O)OC2CC3(C)OC3C3OC3C3=CC(OC3=O)C12 (configuration not stated) | 86.0* | x | -9.1 | x
O=C(CN1CC(c2ccccc2)CC1=O)NCc1ccc(F)cc1 (configuration not stated) | 0.4 | -66.3* | 3.2 | -73.8
Cc1cc(N(CCCl)CCCl)ccc1/C=N/N=C(\N)c1cnccn1 | -2.4 | 4.9 | x | 7.5
COc1ccc(-c2cc(=NCC(=O)O)c3ccccc3o2)cc1 | -11.1 | 10.4 | 46.7* | 49.1
SMILES | Vif inh | HSF1 inhib | esBAF inh | HSF1 activator
CC(C)(C)n1cc(C(=O)c2ccccc2OCCCF)cn1 | -6.8 | 0.9 | -7.6 | -0.8
CCN(CC)C(=O)c1ccc(NC(=O)Nc2ccccc2F)cc1 | -14.1 | -64.4* | x | -70.5
CN(C)C(=O)Oc1ccc2c(c1)O/C(=C\c1cccc(Cl)c1)C2=O | 23.3 | 14.1 | u | 35.4
COc1ccc(-c2ccc([C@@H]3[C@H]4CN(C(=O)Cc5ccncc5)CCCCN4[C@H]3CO)cc2)cc1 | x | x | 6.0 | x
C=CCNC(=O)c1c(N)n(Cc2ccco2)c2nc3ccccc3nc12 | 0.3 | 97.3 | -8.7 | 133.9*
COc1ccc(-c2cc(=NCCCCCC(=O)O)c3cc(C)ccc3o2)cc1 | 2.5 | 7.9 | x | 10.7
Cc1cc(N(CCCl)CCCl)ccc1C=Cc1ccncn1 | 77.1* | x | 3.4 | x
COC(=O)[C@]12OC[C@]34C([C@@H](O)[C@@H]1O)[C@]1(C)CC(=O)C(O)=C(C)[C@@H]1C[C@H]3OC(=O)[C@H](O)[C@@H]24 (some centres not stated) | -8.3 | -68.9* | 9.6 | -73.8
O=C1NC(=O)N(Cc2ccc(F)cc2)C(=O)/C1=C\C=C\c1ccco1 | 1.4 | 42.6 | x | 81.9*
O=C(O)[C@H]1[C@H](CO)[C@H]2Cn3c(ccc(-c4ccncc4)c3=O)[C@@H]1N2S(=O)(=O)c1ccccc1F | x | x | -0.6 | x
CCCC(=O)c1cc(CP(=O)(OCC)OCC)oc1C | 50.1* | 8.6 | -7.7 | 1.8
O=C(O)C1C2CCC(O2)C1C(=O)Nc1ccc(F)c(F)c1 (configuration not stated) | -4.6 | -8.6 | -9.0 | -1.5
CCOc1cc(C2NCc3ccccc3-n3cccc32)ccc1O (configuration not stated) | 1.1 | 3.8 | x | 9.4
COC(=O)[C@H]1[C@H](CO)[C@H]2Cn3c(ccc(C4=CCCCC4)c3=O)[C@@H]1N2Cc1ccccn1 | x | x | -1.9 | x
COc1cccc(NC(=O)CN2CC(c3ccccc3)CC2=O)c1 (configuration not stated) | 4.4 | -5.8 | 4.7 | -5.2
Cc1ccsc1C(=O)C1CCCN(Cc2ccccc2O)C1 (configuration not stated) | 0.9 | 20.0 | x | 58.0*
CCN(CC)C(=O)c1ccc(NC(=O)CCCSc2ccccc2)cc1 | 13.0 | -3.2 | 10.2 | -3.2
CC(C)(C)n1cc(C(=O)c2ccc3ccccc3c2O)cn1 | -2.1 | -71.8* | x | -74.0
CC=Cc1ccc2n(c1=O)C[C@@H]1[C@@H](CO)[C@H](C(=O)OC)[C@H]2N1CC1CC1 (mixture of isomers) | x | x | -5.5 | x
COc1ccc(C#Cc2ccc([C@@H]3[C@@H](CO)N4CCCCN(C(=O)Cc5ccccc5)C[C@H]34)cc2)cc1 | x | x | -3.3 | x
CC(=O)c1c(C)n(CCCOC(C)C)c2ccc(O)cc12 | -1.1 | -55.9* | -7.4 | -67.0
CC(C)NC(=O)N1[C@@H]2Cn3c(ccc(-c4cccc(C(=O)N(C)C)c4)c3=O)[C@H]1[C@@H](C(=O)O)[C@@H]2CO | x | x | -0.8 | x
O=C(c1ccc2c(c1)OCO2)C1CCCN(Cc2ccc(F)c(F)c2)C1 (configuration not stated) | -12.9 | 9.4 | 3.9 | 14.9
CCOC(=O)c1c(C)n(Cc2ccc3c(c2)OCO3)c2ccc(O)cc12 | -13.3 | 40.2 | 37.5 | 62.0*
O=C(c1ccc2c(c1)OCO2)N1CCC2(CC1)OCCO2 | -1.7 | -68.1* | 2.3 | -76.4
OC1/C(=C/c2ccccc2F)N2CCC1CC2 (configuration not stated) | 18.1 | -7.6 | x | -11.5
COC(=O)[C@H]1[C@H](CO)[C@H]2Cn3c(ccc(-c4cccc(F)c4)c3=O)[C@@H]1N2C(=O)CC1CC1 | x | x | 2.4 | x

From PubChem BioAssay
